Assay outcomes: PubChem BioAssay, National Center for Advancing Translational Sciences (NCATS)
ELG1 repair inh: inhibitors of ELG1-dependent DNA repair in HEK293T cells. 330,000 tested, 2.3% active. HEK293T ELG1-luciferase reporter, luminescence, 16 h; DNA damage induced by 5-fluorouridine. Potency, µM (top dose mostly 46.1 µM), for inactives: top-dose activity change, negative = inhibition, most hits filed as inhibitors. AID 504467; further: on the % scale 0 is the no-effect control and ±100 the full control effect; nearly all actives have a fitted effect of over 55% in size
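In this reporter screen, reduction of luminescence relative to DMSO vehicle indicated activity. Compounds and 5-fluorouridine were added together to 2,000 cells per well, incubated for 16 hr at 37 °C, then developed with ONE-Glo.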
KB-V1 cytotox: KB-V1 MDR subline cytotoxicity | 400,000 tested, 3.4% active | Potency, µM (series often up to 46.1 µM), most hits filed as cytotoxic | KB-V1 MDR cells viability, CellTiter-Glo, 72 h; further: on the % scale 0 is the no-effect control and ±100 the full control effect; nearly all actives have a fitted effect of over 60% in size
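Compound-treated KB-V1 multidrug-resistant cells, 72 h, 37 degrees C; viability by CellTiter-Glo. Fitted qHTS curves give the values.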
MCF10A rerep: inducers of DNA re-replication in MCF 10A breast cells; 350,000 tested, 2.9% active; AID 624296; MCF 10A DNA re-replication, Hoechst nuclear intensity, 48 h; Potency, µM (highest dose often 46.1 µM), without a hit: at the highest dose activity, positive = re-replication, actives largely listed as activators; further: % of control where 0% means no effect; nearly all actives have a fitted effect of over 50% in size
KB-3-1 cytotox: kills parental KB-3-1 adenocarcinoma cells; KB-3-1 viability, CellTiter-Glo ATP luminescence, 72 h; Potency, µM (highest dose often 46.1 µM), usual class: cytotoxic; 400,000 tested, 1.4% active; further: on the % scale 0 is the no-effect control and ±100 the full control effect; nearly all actives have a fitted effect of over 60% in size
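Using CellTiter-Glo luminescence, growth of non-resistant KB-3-1 adenocarcinoma cells is assessed 72 h after pin-tool compound addition at 37 °C. Normalized responses across the concentration series yield fitted curves.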
SW480 rereplic: DNA re-replication induction in SW480 cells | SW480 DNA re-replication, Hoechst DNA content imaging, 48 h | Potency, µM (series often up to 46.1 µM), for the others: at the top dose re-replication activation, actives largely listed as activators | 340,000 tested, 1.8% active | AID 624297; further: % of control where 0% means no effect; nearly all actives have a fitted effect of over 55% in size
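250 cells/well; 23 nL cpd via pin tool; 48 hr, 37 C, 5% CO2; Hoechst 40 min; imager read of total nuclear intensity, ex 405/em 500-530 nm.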
* hit, by the source's call; i = inactive; u = inconclusive; x = no result given. Shown are actives, neighbours in structure and some others; about 8.1% of the full set was active somewhere. The call rests on the fitted dose curve; in most records, active means well fitted curve in the direction sought with a large enough effect; inconclusive means small, poorly fitted or top-dose-only effect, or another doubt; inactive means no such curve, though single readings can be large; an effect the other way counts as inactive or inconclusive. Potency means the concentration at half of the fitted maximal effect.

SMILES | ELG1 repair inh | KB-V1 cytotox | MCF10A rerep | KB-3-1 cytotox | SW480 rereplic
CN(C)C(=O)c1ccc(NC(=O)c2cccc(S(=O)(=O)N3CCN(Cc4ccccc4)CC3)c2)cc1 | x | i | 5.9% | i | -2.9%
COc1ccc(N2C(=O)CC(NNC(=O)c3cc(C)oc3C)C2=O)cc1 (stereo not given) | -8.5% | i | 2.59µM* | i | 5.6%
O=C(NC1CCCCC1)C1CCN(C(=O)c2ccc(Cl)cc2)CC1 | 6.2% | i | -15.0% | i | u
CCn1c2ccccc2c2cc(NC(=O)c3ccc(=O)oc3)ccc21 | -18.2% | i | 16.4µM* | i | u
CN1OC[C@@H]2CN(C(=O)NC3CCCCC3)[C@H](c3ccc(N4CCCCC4)cc3)C[C@@H]21 | x | i | x | i | x
CCOC(=O)C1=C(c2ccccc2)NC(=S)NC1c1cccc([N+](=O)[O-])c1 (stereo not given) | -19.9% | 14.6µM* | 11.1% | i | -1.8%
NC(=S)NCc1cccnc1 | 7.5% | i | 10.6% | i | -6.7%
O=C1N/C(=N/O)S/C1=C/c1cccc([N+](=O)[O-])c1 | u | i | -3.7% | i | 6.1%
Cc1nn(Cc2cccc(C(=O)O)c2)c(C)c1[N+](=O)[O-] | 0.0% | u | -1.3% | i | -6.0%
O=C(CCCOc1ccccc1)Nc1nc2ccccc2[nH]1 | u | i | 20.3% | i | 6.7%
CCN(c1ccccc1)S(=O)(=O)c1ccc(OC)c(NC(=O)Cc2ccccc2OC)c1 | -23.6% | i | 10.0% | u | -33.3%
Cc1cc(C)c2c(c1)/C(=N/NS(=O)(=O)c1ccccc1)CCC2 | -12.4% | i | u | i | 0.2%
Cc1ccnc(N2CCC(C(=O)Nc3cccc(C(F)(F)F)c3)CC2)n1 | 16.4µM* | u | 13.8% | i | 6.9%
CC(=O)C1=C(O)C2(C)c3c(O)c(C)c(O)c(C(C)=O)c3OC2CC1=O (stereo not given) | x | 16.4µM* | x | i | x
CCOC(=O)C(CC)Sc1ncnc2c1c(-c1ccccc1)cn2-c1ccc(OC)cc1 (stereo not given) | x | i | x | i | x
O=C(NC(=S)N1CCOCC1)c1cn(-c2ccccc2)nc1-c1ccccc1 | 18.3µM* | 5.8µM* | 9.0% | i | -27.6%
Cc1cc2ccccc2n2c(SCC(=O)Nc3cccc(C(F)(F)F)c3)nnc12 | x | i | x | i | x
CC(C)c1cc(Br)ccc1OCCCN1C(=O)NC(C)(C)C1=O | u | 13µM* | 17.3% | u | 11.2%
Cc1cccc(C)c1OCC(O)CN1CCC(CN2C(=O)c3cccc4cccc(c34)C2=O)CC1 (stereo not given) | 23.1µM* | u | u | 20.6µM* | u
COc1cc(CNCCSc2nnnn2C)cc(Br)c1OCc1ccc(F)cc1 | -20.6% | u | u | u | u
COc1ccccc1CNC(=O)Nc1nc(C(N)Cc2ccc(Cl)cc2)cs1 (stereo not given) | x | i | x | u | x
CCOC(=O)c1sc2nccc(N(C)C)c2c1N=CNOCc1ccccc1 | u | 9.2µM* | 20.6µM* | u | u
COC(=O)c1[nH]c2ccc(C)cc2c1NC(=O)CN1CCN(c2ccc(F)cc2)CC1 | 9.2µM* | u | 13.1% | u | -11.3%
CCSc1nc2n(n1)C(c1cccc(F)c1)C1=C(CCCC1=O)N2 (stereo not given) | -3.1% | 13µM* | -1.2% | i | -5.9%
COc1ccc(N)cc1-n1c(C)ccc1C | u | u | 4.4% | i | 0.517µM*
SMILES | ELG1 repair inh | KB-V1 cytotox | MCF10A rerep | KB-3-1 cytotox | SW480 rereplic
O=C(CSc1nnc(Cc2ccccc2)o1)Nc1ccc(N2CCOCC2)cc1 | 15.5% | i | -3.5% | i | -7.4%
CC(C)c1ccc(C(=O)C[N+]2(C)CCOCC2)cc1 | x | i | x | i | x
CC1=C(Nc2ccc(C(=O)O)cc2)C(=O)c2ccccc2C1=O | -2.9% | i | u | u | -8.1%
Cc1cc(C)cc(N/C(N)=N/c2nc(C)cc(C)n2)c1 | 14.6µM* | 20.6µM* | u | u | u
Cc1cc2oc(=O)cc(CN(C)Cc3cccc(F)c3)c2cc1C | -1.6% | i | 6.5% | i | u
Cc1cccc2cc(CN(Cc3nnnn3Cc3ccco3)C3CCCC3)c3nnnn3c12 | 20.6µM* | 11.6µM* | u | i | 6.4%
Nc1c(C(=O)Nc2ccc3c(c2)OCCO3)nnn1Cc1ccc(F)cc1 | u | i | 2.0% | i | -159.5%
COc1ccc(NC(=O)CSc2nc3ccc(OC)cc3[nH]2)cc1 | -1.4% | i | -2.7% | i | -6.9%
O=C(COC(=O)c1ccccc1O)Nc1cccc(S(=O)(=O)N2CCCC2)c1 | -7.1% | i | 22.3% | i | -27.0%
COc1cc(/C=N/NC(=O)c2cc(-c3cccs3)nc3ccccc23)ccc1O | u | u | u | u | -33.9%
COc1cc(C#N)ccc1OCC(=O)Nc1ccc(C)c(S(=O)(=O)N2CCOCC2)c1 | u | 8.2µM* | -1.6% | i | -12.6%
C[C@@H]1[C@H](c2ccccc2)OCCS(=O)(=O)N1Cc1ccc(Cl)cc1 | x | 11.6µM* | x | 16.4µM* | x
Cc1nnc(NC(=O)c2csc3c2CCC(C)C3)s1 (stereo not given) | u | i | -8.0% | i | -41.2%
CN1CCN(S(=O)(=O)c2ccc(NC(=O)c3ccc(Br)s3)cc2)CC1 | 12.0% | i | 14.6µM* | i | u
COC(=O)c1cnn(-c2ccc(Cl)cc2)c1/C=N/NC(N)=S | 13µM* | u | -0.1% | u | -8.6%
CC(C)(C)c1nnc(N/N=C/c2ccccc2)n(N)c1=O | -12.0% | u | 22.1% | i | u
O=C(Nc1ccc(Cl)cc1)Nc1nnc(CSCc2ccccc2Cl)s1 | 10.3µM* | i | 123.3% | u | 3.3%
